# Out of some 3,600 compounds screened, about 900 (25%) were called active. How the calls were made is not given here. The list is a sample of the results. Entries that show only a call come without a potency. Potency and affinity values are given separately.
# Biological target: Protein Tat (Human immunodeficiency virus type 1 group M subtype B (isolate HXB2)) (UniProt P04608)
# Assay: HIV-1 Tat–TAR interaction blockers – biochemical, fluorescence polarization, FAM-labeled TAR RNA, counter-screen for Vif-APOBEC3G degradation inhibitor project, dose response (AID 1117361)
# Conditions: Tat-TAR RNA binding; series mostly up to 100 µM
row,Compound,outcome
1,COc1ccc(S(=O)(=O)NCCSCc2ccco2)cc1Cl,inactive
2,CC(=O)Nc1ccc(S(=O)(=O)Nc2ccc(NC(=O)c3ccco3)cc2)cc1,inactive
3,FC(F)(F)c1cccc(Oc2ccc3c(C(F)(F)F)cc(C(F)(F)F)nc3n2)c1,inactive
4,O=C(Cc1c(F)cccc1Cl)NNC(=O)c1ccccc1Cl,inactive
5,CCc1ccccc1NC(=O)CC(O)(C(=O)OC)C(F)(F)F (stereo not drawn),inactive
6,O=C(CN1C(=O)NC2(CCCCCCC2)C1=O)NCc1ccc2c(c1)OCO2,inactive
7,O=C(CN1C(=O)NC2(CCCCC2)C1=O)NCCC1=CCCCC1,inactive
8,Cc1ccc(C(=O)COC(=O)CNC(=O)Cc2ccccc2)cc1[N+](=O)[O-],inactive
9,O=C(CN1C(=O)NC(c2ccc(F)cc2)C1=O)Nc1ccc2c(c1)OCCO2 (stereo not drawn),inactive
10,O=C(CSc1nnc(-c2cccs2)o1)OC1CCCCC1,inactive
11,CC1=C(C(=O)NCc2ccco2)C2(CCC(C)CC2)OC1=O (stereo not drawn),inactive
12,O=C1COc2ccc(C(=O)NCc3ccco3)cc2N1,inactive
13,Fc1ccc2[nH]c3c(N4CCc5ccccc5C4)ncnc3c2c1,inactive
14,CC1CCN(C(=O)C2c3ccccc3C(=O)N3CCc4ccccc4C23)CC1 (stereo not drawn),inactive
15,COc1ccc(-n2c(=O)[nH]cc(C(=O)N3CCc4ccccc43)c2=O)cc1,inactive
16,CCOc1ccc(C(=O)NC2CCN(S(=O)(=O)CC)CC2)cc1,inactive
17,CNS(=O)(=O)c1cccc(C(=O)OCc2cc(Cl)cc3c2OCOC3)c1,inactive
18,COCCn1c(SCC(=O)Nc2cc(C)on2)nc2cc(Cl)ccc2c1=O,inactive
19,CCN(CC)CCN=CC1=C(O)CNC1=O,inactive
20,CCOc1ccccc1N1C(=O)c2ccc(C(=O)Nc3cccnc3)cc2C1=O,inactive
21,C[C@H](NC(=O)NCc1cccs1)C(=O)O,inactive
22,CCOC(=O)c1c(C)[nH]c(C)c1C(=O)COC(=O)c1cccc(S(=O)(=O)NC)c1,inactive

row,Compound,outcome
1,COc1ccc(NC(=O)/C(C#N)=C/c2ccc(Br)o2)cc1,inactive
2,COc1ccc(NC(=O)/C(C#N)=C/c2ccc(Sc3nncn3C)c([N+](=O)[O-])c2)cc1,inactive
3,CCN(c1ccc(NC(=O)COC(=O)c2ccc([N+](=O)[O-])o2)cc1)C(C)C,inactive
4,CCOC(CCNC(=O)c1cn(C)c(=O)c2c1c1ccccc1n2C)OCC,inactive
5,COc1ccccc1-n1c(SCC(=O)NCc2ccc3c(c2)OCO3)nc2cc([N+](=O)[O-])ccc21,inactive
6,Nc1cc(N)nc(SCc2cc([N+](=O)[O-])cc3c2OCOC3)n1,inactive
7,COCCn1c(N)c(N(Cc2ccccc2)C(=O)C2CCCCC2)c(=O)[nH]c1=O,inactive
8,Cc1ccc(S(=O)(=O)N2CCN(Cc3nc4sc(C)c(C)c4c(=O)[nH]3)CC2)cc1,inactive
9,CCc1ccc(C(=O)Nc2ccc(S(=O)(=O)Nc3nc(C)cc(C)n3)cc2)o1,inactive
10,O=C(NC12CC3CC(CC(C3)C1)C2)c1ccc(S(=O)(=O)N2CCOCC2)cc1,inactive
11,CCn1ncc(Br)c1C(=O)Nc1sc2c(c1C(N)=O)CCC2,inactive
12,CCOC(=O)CNC(=O)Cn1cnc2c(nnn2-c2ccc(F)cc2)c1=O,inactive
13,Cc1nc2nc(COc3ccccc3)[nH]n2c(=O)c1Cc1ccccc1,inactive
14,O=c1cc2c(n[nH]1)CCCC2,inactive
15,O=C(Nc1cccc(Cl)c1)C1=Cc2cc(Cl)ccc2OC1,inactive
16,Cc1ccc(NC(=O)/C=C\C(=O)O)c([N+](=O)[O-])c1,inactive
17,CCN(CC)S(=O)(=O)c1cccc(NC(=O)/C=C/c2cccc([N+](=O)[O-])c2)c1,inactive
18,COc1ccc(NC(=O)/C=C/c2ccc(S(=O)(=O)N3CCOCC3)cc2)cc1,inactive
19,Cc1nc(NC(=O)/C=C/c2ccccc2)sc1C(=O)Nc1ccccc1,inactive
20,O=C(CSc1ncnc2ccccc12)Nc1cccc(S(=O)(=O)N2CCOCC2)c1,inactive
21,Cc1sc2nc(SCC(=O)N3CCOCC3)[nH]c(=O)c2c1C,inactive
22,Cc1cc(C)cc(C(=O)N2CCC(C(N)=O)CC2)c1,inactive

row,Compound,outcome
1,O=C(CNS(=O)(=O)c1ccccc1)OCC(=O)c1ccc(OC(=O)c2ccccc2)cc1,inactive
2,O=C1CCc2cc(S(=O)(=O)NC(Cc3ccccc3)C(=O)NCC3CCCO3)ccc2N1 (stereo not drawn),inactive
3,NC(=O)c1nsnc1-c1ccccc1O,inactive
4,CC1C=CC=CC=CC=CC=CC=CC=CC(OC2OC(C)C(O)C(N)C2O)CC2OC(O)(CC(O)CC(O)C(O)CCC(O)CC(O)CC(=O)OC(C)C(C)C1O)CC(O)C2C(=O)O (stereo not drawn),inactive
5,COc1ccc(S(=O)(=O)N(C)Cc2cccs2)cc1Br,inactive
6,O=C(OCn1nnc2ccccc2c1=O)C1=COCCO1,inactive
7,CC(=O)Nc1ccc(N=Nc2ccccc2)cc1,inactive
8,O=C(NCCNC(=O)c1cc(OCC(F)(F)F)ccc1OCC(F)(F)F)Nc1cccc(C(F)(F)F)c1,inactive
9,Cc1cc(-c2ccccc2)nc(Oc2ccc(C(C)(C)C)cc2)c1S(C)(=O)=O,inactive
10,CCc1nnc(NC(=O)CSc2nnc(Cc3ccccc3)n2-c2ccc(OC)cc2)s1,inactive
11,COc1ccc(C(=O)NC2CC3CCCC(C2)N3CC(C)C)cc1 (stereo not drawn),inactive
12,COc1ccc(CN2CCNC(=O)C2CC(=O)NC2CCCC2)cc1OC (stereo not drawn),inactive
13,C=C1Cn2c(nnc2-c2ccc(Cl)cc2)S1,inactive
14,Cc1ccc(C)c(OCCC(=O)Nc2ccccc2C(=O)NC2CC2)c1,inactive
15,Cc1ccc2c(Cl)cc(Cl)c(OCC(=O)NCc3ccco3)c2n1,inactive
16,CCC1CCC2(CC1)NC(=O)N(CC(=O)Nc1ccc(OC)c(Cl)c1)C2=O (stereo not drawn),inactive
17,CC(C)(C)NC(=O)COC(=O)c1cc(S(=O)(=O)N2CCCCC2)ccc1N1CCOCC1,inactive
18,CCOCCCNC(=O)c1ccccc1Br,inactive
19,O=C1[C@@H]2CSCN2C(=O)CN1CCc1cccc(F)c1,inactive
20,COc1ccc(C(=O)Cn2c(=N)n(C)c3ccccc32)cc1,inactive
21,CCn1c(CNC(C)=O)nnc1SCC(=O)c1ccc(Br)cc1,inactive
22,CCN(c1ccccc1)S(=O)(=O)c1ccc(C(=O)NNC(=O)c2ccccc2F)cc1,inactive

row,Compound,outcome
1,CN(C(=O)CSc1nnc(N)s1)c1c(N)n(Cc2ccccc2)c(=O)[nH]c1=O,inactive
2,CC(C)CN(C(=O)CN1CCN(S(=O)(=O)c2ccccc2)CC1)c1c(N)n(CC(C)C)c(=O)[nH]c1=O,inactive
3,Cc1cccc(N2CCN(CC(=O)Nc3nccs3)CC2)c1C,inactive
4,COC(=O)CSc1nnc(CNC(=O)c2ccccc2OC)n1-c1ccc(OC)cc1,inactive
5,CS(=O)(=O)N1CCCC(C(=O)NCCCN2CCC(Cc3ccccc3)CC2)C1 (stereo not drawn),inactive
6,O=C1C2C3CC(C(Br)C3Br)C2C(=O)N1c1ccccn1 (stereo not drawn),inactive
7,CCOc1ccc2nc(N3CCCC(C(=O)NCCCN4CCOCC4)C3)sc2c1 (stereo not drawn),inactive
8,COc1cc(OC)c2ccc(=O)oc2c1C(CCN1CCCC(C)C1)c1ccc2c(c1)OCO2 (stereo not drawn),inactive
9,O=C1C(Cc2ccccc2)SC(=Nc2ccccc2)N1c1ccccc1 (stereo not drawn),inactive
10,COc1ccc2[nH]c(C(=O)O)c(CCN3C(=O)c4cccc([N+](=O)[O-])c4C3=O)c2c1,inactive
11,COc1ccc2nc(NNC(=O)c3cc(=O)c4ccccc4o3)sc2c1,inactive
12,Cc1ccc2cc3c(NC(=O)c4cccnc4)nn(C)c3nc2c1,inactive
13,O=C1C2CCCN2C(c2ccccc2)N1c1nccs1 (stereo not drawn),inactive
14,O=C1NN(c2cccc(Br)c2)C(=O)/C1=C\c1ccccc1,inactive
15,CCCCc1cc(=O)oc2cc(OCC(=O)N(CC)CC)c(Cl)cc12,inactive
16,Cc1ccccc1C(=O)NCC(=O)OC(C)C(=O)NC(C)CCc1ccccc1 (stereo not drawn),inactive
17,CC(C)(C)n1nc2c(c1NC(=O)c1ccc(Br)o1)CS(=O)C2 (stereo not drawn),inactive
18,O=C(Nc1cccc(OC(F)(F)F)c1)c1ccc(Br)o1,inactive
19,Cc1cc(C)c2nc(SCC(=O)NCCN3C(=O)CSC3=O)cc(C)c2c1,inactive
20,CCN(CC)CCNC(=O)Cc1c(C(=O)O)n(C)c2ccccc12,inactive
21,COc1ccc(NC(=O)CN2CCC(C(N)=O)CC2)cc1,inactive
22,O=c1cc(CO)oc(C(Nc2ccccn2)c2ccc(F)cc2)c1O (stereo not drawn),inactive

row,Compound,outcome
1,OCCNc1ccc(Cl)cc1,inactive
2,O=C(c1ccco1)N1CCN=C1SCc1cccc(Cl)c1,inactive
3,O=C(c1ccco1)N1CCN(C(=O)c2cn(-c3ccccc3)nc2-c2ccccc2)CC1,inactive
4,CC(C)(C)c1cc(C(C)(C)C)cc(S(=O)(=O)CCc2ccccn2)c1,inactive
5,C#CC(=O)N(c1cc(OC)ccc1OC)C(C(=O)NC1CCCC1)c1cccs1 (stereo not drawn),inactive
6,CCOC(=O)Nc1nnc(-c2ccccc2OC)s1,inactive
7,COc1ccccc1-c1c(C)[nH]n2c(=O)c(Cc3ccccc3)c(C)nc12,inactive
8,O=C(O)Cn1c(SC2CCCCC2)nc2ccccc21,inactive
9,Cc1nn(Cc2ccc(Cl)cc2)c(C)c1NC(=O)c1cc(-c2ccc3c(c2)OCO3)on1,inactive
10,Cc1cc(C)cc(NC(=O)CN2CCC(NC(=O)Cc3ccccc3)CC2)c1,inactive
11,CC(C)c1ccc(-c2nc(N3CCCC3)nc3n[nH]c(N)c23)cc1,inactive
12,N#Cc1ccc(N2CCN(C(=O)c3cccc(F)c3)CC2)c(F)c1,inactive
13,CC(C)Oc1ccc2ccccc2c1C=O,inactive
14,Cc1cc(C)n2nc(SC(C)C(=O)N3CCCC3)nc2n1 (stereo not drawn),inactive
15,COc1ccc(CCNCc2ccc(OCc3ccccc3)cc2)cc1,inactive
16,Cc1nc(OCc2ccccc2)c2ccccc2n1,inactive
17,Oc1ccc(/C=N/N=C/c2ccc(O)c(O)c2)cc1O,inactive
18,O=c1cc(CSc2ccccn2)c2ccccc2[nH]1,inactive
19,Cc1ccnc(N2CCCC(C(=O)Nc3cc(F)ccc3C)C2)n1 (stereo not drawn),inactive
20,Cn1c(=O)c2c(ncn2CCCNC2=CC(C)(C)CC(=O)C2)n(C)c1=O,inactive

# Reference: PubChem BioAssay AID1117361 (Southern Research Institute, 2015)
